Assay [1] concerns the target T1, Aspartate--tRNA(Asp/Asn) ligase (Mycobacterium tuberculosis (strain ATCC 25618 / H37Rv)) (UniProt P9WFW3). Also: in the data most compounds retested in dose-response had high values.
T1 sequence (whole entry): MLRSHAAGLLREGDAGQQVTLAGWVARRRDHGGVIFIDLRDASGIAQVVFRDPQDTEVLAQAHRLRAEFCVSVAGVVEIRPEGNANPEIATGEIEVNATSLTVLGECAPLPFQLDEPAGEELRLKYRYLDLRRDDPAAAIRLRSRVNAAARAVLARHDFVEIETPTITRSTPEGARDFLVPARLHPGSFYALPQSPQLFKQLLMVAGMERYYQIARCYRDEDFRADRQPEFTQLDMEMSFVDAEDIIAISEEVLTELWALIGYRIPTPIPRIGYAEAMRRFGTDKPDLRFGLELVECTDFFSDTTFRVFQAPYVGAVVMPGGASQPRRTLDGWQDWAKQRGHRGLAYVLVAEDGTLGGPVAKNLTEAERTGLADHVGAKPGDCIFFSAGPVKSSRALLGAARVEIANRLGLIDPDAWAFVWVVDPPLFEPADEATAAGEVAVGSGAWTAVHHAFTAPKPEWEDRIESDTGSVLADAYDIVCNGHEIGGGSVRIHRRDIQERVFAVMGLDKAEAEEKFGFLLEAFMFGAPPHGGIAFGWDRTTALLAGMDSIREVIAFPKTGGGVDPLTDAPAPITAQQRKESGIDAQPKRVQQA
Kind of assay: Assay for Asp RNA synthetase-1 from Mycobacterium tuberculosis. As to conditions: 30 µM. Also noted: scale not given: direction of the effect not stated beside the values. Format: functional.

The target of assay [2] is Shiga toxin 2 (Escherichia coli O157:H7) (UniProt P09385+P09386). Kind of assay: E. coli 0.157:H7 Shiga Toxin SOP - stx2 screening assay. Also noted: scale not given: direction of the effect not stated beside the values. Format: functional. As to conditions: 30 µM.

Consider `Cc1nc(C)n(CC2CCCN(CCNC(=O)OC(C)(C)C)C2)n1` (configuration not stated), for which the Percent Effect in assay [1] is -2.36%; in assay [2], 7.06%.
Take `COc1ccc(C(C(=O)O)N2CCCN(C3CCCC3)CC2)cc1OC` (configuration not stated): the Percent Effect is 0.804% in assay [1] and -25.6% in assay [2].
On to `Cc1ccc(N2CCCC(NCc3ccsc3)C2)nn1` (configuration not stated), for which the Percent Effect was 4.57% in assay [1] and 10.6% in assay [2].
In the same order, the values of `O=c1ccc(-c2ccccc2F)nn1CCN1CCCS1(=O)=O` are -1.45% and -0.28%.
As to `CCCNC(=O)Nc1cc2c(cc1SC)OCCO2`, the Percent Effect in assay [1] is -0.324%; in assay [2], -0.581%.
In the same order, the values of `CCc1nccn1C1CCCN(C(=O)Cc2cn3ccccc3n2)C1` (configuration not stated) are 0.0146% and -20.4%.
`O=C(c1cccnc1)N1CCC2(CC1)CCN(c1ccsc1)C2=O`: the values for the Percent Effect in assay [1] and in assay [2] were 3.8% and -6.67%, respectively.
In the same order, the values of `Cn1cc(CN2CC[C@H]3C[C@H](c4nc(C5CC5)cs4)O[C@@H]3C2)cn1` are -0.624% and -28.1%.
The matching figures for `CCOC(=O)C1CCN(C(=O)Cn2ccc3cc(Br)ccc32)CC1`: -2.06% and -21.9%.
In the same order, the values of `Cc1cnn(CCNCC(=O)NCCOc2ccccc2)c1` are -2.67% and 18.2%.
As to `CN1CCN(C[C@@H]2OC[C@H]3CN(Cc4ccsc4)CC[C@H]32)CC1`, the Percent Effect in assay [1] was -4.08%; in assay [2], 3.13%.
The matching figures for `COCCn1c2c(ccc1=O)CC(NS(C)(=O)=O)CC2` (configuration not stated): 2.72% and -20.6%.
For `Cc1cc(C)c(CNC(=O)NCC(O)COc2ccccc2)c(=O)[nH]1` (configuration not stated), the Percent Effect in assay [1] stood at 4.61%; in assay [2] it was 27.6%.
Take `O=C(c1ccccn1)N1Cc2nccn2CC(CN2CCOCC2)C1` (configuration not stated): the Percent Effect is 11.5% in assay [1] and -21.6% in assay [2].
In the same order, the values of `CCC(=O)N(C)CC(=O)Nc1ccc(Br)cn1` are -3.04% and -18.8%.
`Nc1nccc(N2CCCC(CO)(CCOc3ccccc3)C2)n1` (configuration not stated): the Percent Effect was 9.3% in assay [1] and -17.8% in assay [2].
In the same order, the values of `CC(C)N(C)C(=O)C1=NOC2(CCN(C(=O)c3ccccn3)C2)C1` (configuration not stated) are 2.07% and 3%.
Consider `Cc1cnn(CC2CCCN2C(=O)c2cnc3n[nH]c(C)c3c2)c1` (configuration not stated), for which the results for the Percent Effect in assay [1] and in assay [2] were -3.6% and -40.6%, respectively.
For `CN(C)c1cc(C(=O)N2CCCN(Cc3cscn3)CC2)ccn1`, the Percent Effect in assay [1] is -2.62%; in assay [2], -13.1%.
With `CC(C)NC(=O)C1CN(C(=O)N2CCCC2)CC12CCOCC2` (configuration not stated), the Percent Effect in assay [1] was -2.03%; in assay [2] it was 8.24%.
As to `Cn1cc(CN2CC3(CCN(C(=O)c4cscn4)C3)C2)cn1`, the Percent Effect in assay [1] was -5.56%; in assay [2] it was -18.3%.
In the same order, the values of `Cn1cnc(S(=O)(=O)NCCN2CCCCCC2=O)c1Cl` are -1.7% and 17.3%.
For `COc1ccccc1S(=O)(=O)Nc1ccc2c(C(=O)O)c[nH]c2c1`, the Percent Effect in assay [1] is 3.46%; in assay [2] it was 12.9%.
For the compound `O=C(NCc1ccccn1)[C@@H]1COC[C@H]2CN(C3CCOCC3)C[C@H]21`, the Percent Effect in assay [1] was 7.53%; in assay [2] it was -6.42%.
In the case of `CC(C)c1noc(C(C)N2CCN(Cc3ccsc3)CC2)n1` (configuration not stated), the values for the Percent Effect in assay [1] and in assay [2] were -3.93% and 27.9%, respectively.
For `O=C(NCCCN1CCOCC1)Nc1cnc2cc(Cl)ccc2c1O`, the Percent Effect in assay [1] was 1.35%; in assay [2], -13.4%.
Turning to `Cc1cc(CN2CCN(c3ccc4nncn4n3)C(C)C2)no1` (configuration not stated), the Percent Effect in assay [1] is -3.98%; in assay [2], -29.9%.
The matching figures for `CC(C)c1ccc(-c2nnn(CCNS(C)(=O)=O)n2)cc1`: -1.05% and -43.9%.
`CCc1noc(C(C)N(C)CC(=O)Nc2cccc(C)n2)n1` (configuration not stated): the Percent Effect was -1.61% in assay [1] and -14.2% in assay [2].
For `CN(C)C(=O)CC1CC2(CCN(c3ncccn3)CC2)c2ccccc21` (configuration not stated), the results for the Percent Effect in assay [1] and in assay [2] were 2.97% and -6.02%, respectively.
Turning to `Cc1nn(C)cc1CN1CCC(C2Nc3ccccc3S(=O)(=O)N2)CC1` (configuration not stated), the Percent Effect in assay [1] is -0.223%; in assay [2], 14.6%.
In the same order, the values of `CN(C)CCCn1ccnc1C1CCCN(c2cc(N)ncn2)C1` (configuration not stated) are -0.232% and 1.04%.
The matching figures for `O=C(c1ccc(Cl)o1)N1CCCN(Cc2cscn2)CC1`: -7.87% and 6.75%.
With `CCOCCN1CCCC(c2cc(C(N)=O)[nH]n2)C1` (configuration not stated), the Percent Effect is -2.28% in assay [1] and -7.08% in assay [2].
Regarding `CCn1cnnc1CNC(=O)c1cc(Cl)ccc1O`, the Percent Effect is 3.77% in assay [1] and -19.6% in assay [2].
In the same order, the values of `CC(C)c1n[nH]c(C2CN(C(=O)CCCn3cccn3)CCO2)n1` (configuration not stated) are -2.62% and -10.6%.
As to `CCc1ccc(C(=O)N2CCCC(c3noc(CC)n3)C2)o1` (configuration not stated), the Percent Effect in assay [1] is -2.33%; in assay [2], 10.6%.
The matching figures for `CCc1nnc2n1CCN(C(=O)C(C)COCc1ccccc1)C2` (configuration not stated): 0.562% and 31.4%.
The matching figures for `Cc1cc(C)n(CC2CN(Cc3nc(-c4ccco4)no3)CCO2)n1` (configuration not stated): 1.64% and -16.4%.
In the case of `OC[C@H]1CC[C@]2(CC1)CN(Cc1ccccn1)Cc1ccccc1O2`, the values for the Percent Effect in assay [1] and in assay [2] were 0.104% and 2.28%, respectively.
Consider `O=C(NC1CC1)[C@H]1C[C@H]2OCC[C@H]2N(CC2CCOCC2)C1`, for which the values for the Percent Effect in assay [1] and in assay [2] were 4.28% and -17.4%, respectively.
`COc1cc(C)nc(N2CCN(C(=O)CCc3nccs3)CC2)n1`: the values for the Percent Effect in assay [1] and in assay [2] were 2.87% and -3.5%, respectively.
In the same order, the values of `Cc1nccn1C1CCCN(C(=O)c2cc(O)nc3ccccc23)C1` (configuration not stated) are 1.77% and 5.42%.
With `Cc1noc(C2CCN(C(=O)CCc3nccs3)CC2)n1`, the Percent Effect was -2.48% in assay [1] and -79.2% in assay [2].
With `Cc1nc(CNC(=O)NCC(O)c2ccc(F)c(F)c2)cs1` (configuration not stated), the Percent Effect in assay [1] is -2.91%; in assay [2] it was 4.89%.
Regarding `COc1ccccc1CC(=O)NCc1c(C)nc2cc(=O)[nH]n2c1C`, the Percent Effect is -0.878% in assay [1] and 13.6% in assay [2].
